Compounds with a hit are over-represented: about 3.1% of the library has one in this group of screens.
Anthrax LF prot: Bacillus anthracis LF protease inhibitors, primary screen, biochemical, multiplex microsphere, MLPCN library; AID 588501, 2011; Lethal factor (Bacillus anthracis), P15917; multiplex microsphere protease cleavage assay; 0.12% of 360,000 active; inhibition, % at 10 µM; further: plate controls were buffer without enzyme for full effect and enzyme alone for no effect
BoNT F protease: BoNT/F light chain protease inhibitors, primary screen, biochemical, flow cytometry, MLPCN library; inhibition, % at 10 µM; AID 588497, 2011; 0.22% of 360,000 active; Multiplex microsphere protease cleavage assay; Botulinum neurotoxin type F light chain protease (Clostridium botulinum); in the data active means inhibition above about 35%, passing the limit was not always enough; inconclusive means no clear call, values can overlap the other calls; further: plate controls were buffer without enzyme for full effect and enzyme alone for no effect
BoNT A protease: BoNT/A light chain protease inhibitors, primary screen, biochemical, flow cytometry, MLPCN library; Botulinum neurotoxin type A light chain protease (Clostridium botulinum A str. ATCC 3502); multiplex microsphere protease substrate cleavage; inhibition, % at 10 µM; 0.17% of 360,000 active; AID 588499, 2011; further: plate controls were buffer without enzyme for full effect and enzyme alone for no effect
SSB-PriA inh: inhibitors of Klebsiella pneumoniae PriA binding to SSB C-terminal tail, primary screen, biochemical, AlphaScreen; AID 1272365, 2023; 0.6% of 430,000 active; PriA–SSB C-terminal tail interaction (Klebsiella pneumoniae); AlphaScreen SSBct-PriA binding, biotinylated peptide; inhibition, % at 33 µM; in the data active means inhibition mostly above about 37%, no sharp cut-off; inactive means mostly below about 20%;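 further: plate controls were negative control peptide for no effect and reference peptide for full effect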
Autofluor counter: flagged as autofluorescent in microsphere protease counterscreen; compound autofluorescence counterscreen, microsphere flow cytometry; hits give high values; fluorescence intensity (concentration not given with the values); 3.1% of 360,000 active; AID 624483; in the data active means fluorescence intensity above about 16000; inconclusive means no clear call, values can overlap the other calls
Active calls of the source: *; ? = inconclusive; . = no result shown. Unless noted, no stated cut-off is given here; in the data, active means inhibition above about 30%; inconclusive means no clear call, values can overlap the other calls; inactive means below that.

SMILES	Anthrax LF prot	BoNT F protease	BoNT A protease	SSB-PriA inh	Autofluor counter
CCCN1CCCc2cc(CCNC(=O)c3cccc(OC)c3)ccc21	.	.	.	61*	.
COc1ccccc1-c1nnc(Sc2nc([N+](=O)[O-])nn2C)o1	-3	0	0	5	16481*
O=c1ccc(-c2ccc(Cl)cc2)nn1CCCNS(=O)(=O)c1cccnc1	.	.	.	-3	.
CS(=O)(=O)Nc1cccc(C2=NN(C(=O)c3ccco3)C(c3ccccc3F)C2)c1 (stereo unspecified)	.	.	.	58*	.
Cc1cc(NC(=O)c2ccc(NC(=O)CC(C)C)cc2)no1	-4	9	5	2	19975*
O=C(CCCn1c(SCC(=O)Nc2ccccc2Cl)nc2ccccc2c1=O)NCC1CCCO1 (stereo unspecified)	-2	-9	-2	-12	4850
CC(O)(CS(=O)(=O)c1ccccc1)C(=O)Nc1cccc(C(F)(F)F)c1 (stereo unspecified)	0	0	-1	-11	21019*
CN(C)c1ccc(C2NCCS2)cc1 (stereo unspecified)	-4	-3	0	9	22912*
CCn1c(SCC(=O)Nc2ccc(NC(=O)c3ccco3)c(OC)c2)nc2ccccc2c1=O	-1	-6	-4	-7	20994*
CCOc1ccc(N2CC(C(=O)NCCc3ccc(S(N)(=O)=O)cc3)CC2=O)cc1 (stereo unspecified)	10	4	0	-13	3886
O=C(Nc1ccc(SCCCC(=O)N2CCN(c3ccccc3F)CC2)nn1)C1CC1	.	.	.	0	.
Cn1nc(-c2ccc(F)cc2)cc1C(=O)N1Cc2cncnc2C1	.	.	.	-3	.
COc1ccccc1N1CCN(Cc2ccccc2)CC1	5	-26	0	-13	3689
CCOC(=O)c1ccccc1NC(=O)CSc1nccn1Cc1ccc2c(c1)OCO2	.	.	.	43*	.
CC(=O)c1cccc(NC(=O)Cc2c(C)nc(SCc3cccc(Cl)c3)[nH]c2=O)c1	.	.	.	-2	.
CCn1c(=O)cc(OCC(=O)Nc2ccc(OC)c(OC)c2)c2ccccc21	0	-2	0	-2	2067
Cn1nc(CN(C(=O)c2nc3ccccc3s2)C2CCCC2)c2c1CCC2	.	.	.	-5	.
COC(=O)C1=C(C)N(CCc2ccc(OC)cc2)C(=O)C1	-1	-4	0	-7	2063
COc1ccc(N2CCN(c3ncnc4scc(-c5ccccc5)c34)CC2)cc1	-9	12	-2	46*	3894
C[C@H](NC(=O)c1ccccc1)C(=O)Nc1nc(-c2ccccn2)cs1	-4	-4	-1	62*	3827
O=C(Nc1ccon1)c1ccc(N2CCCCC2)c([N+](=O)[O-])c1	1	1	1	2	2175
Nn1c(Cc2cccc3ccccc23)nnc1SCC(=O)NCC1CCCO1 (stereo unspecified)	-6	-9	0	52*	4763
Cc1ccc(S(=O)(=O)N2CCN(c3nc4ccc(C)cc4s3)CC2)cc1	.	.	.	-9	.
O=S(=O)(/C=C/c1ccccc1)NC1CCCCCC1	-2	0	-1	-10	3527
Cc1nnc(-c2cnn(-c3ccccc3)c2N)n1Cc1ccncc1	0	-2	?	-3	20279*
SMILES	Anthrax LF prot	BoNT F protease	BoNT A protease	SSB-PriA inh	Autofluor counter
CCOc1nn(CC)cc1C(=O)NCc1ccccc1Cl	.	.	.	18	.
O=C(NCC1(c2ccc(F)cc2)CC1)c1cnn(-c2ccccc2)n1	.	.	.	-26	.
O=C(Cn1c(=O)nc(-c2ccccc2)c2ccccc21)Nc1ccc(OCc2ccccc2)cc1	.	.	.	-4	.
Cc1ccc(C2=NN(CC(=O)O)C(=O)CC2)cc1	3	50*	3	-15	3944
CCCN1C(=O)C(C)(C)COc2cc(NS(=O)(=O)c3ccc(F)c(Cl)c3)ccc21	.	.	.	-16	.
CSc1ccc(CCC(=O)N2C3CCC2CC(SC)C3)cc1 (stereo unspecified)	.	.	.	-16	.
CCNC(=O)ON=C1CCCCC1c1ccc([N+](=O)[O-])cc1[N+](=O)[O-] (stereo unspecified)	.	.	.	-2	.
COc1ccccc1CNC(=O)c1c(N)n(CCCN2CCOCC2)c2nc3ccccc3nc12	1	2	13	-51	18665*
O=C(Cc1cccs1)N1CCC(CSC2=NCCS2)CC1	.	.	.	-5	.
CC(=O)Nc1ccc(NC(=O)CCSCCc2ccccn2)cc1	-9	-15	0	6	4287
Cc1cc(/C=N\NC(=O)CC(=O)NC2CCCCC2)c(C)n1-c1ccc(Cl)c(Cl)c1	-3	-4	-3	.	24080*
Cc1ccc(S(=O)(=O)N(C)c2ccc(C(=O)NCc3cccnc3)cc2)cc1	7	-1	-3	39*	?
COc1ccc(OC)c2sc(NC(=O)C3CCCN(S(C)(=O)=O)C3)nc12 (stereo unspecified)	.	.	.	-9	.
Cc1nn(Cc2c(F)c(F)c(F)c(F)c2F)c(C)c1NC(=O)c1nn(C)cc1[N+](=O)[O-]	1	1	?	-13	22913*
O=C(C/C=N/OCc1c(Cl)cccc1Cl)c1ccccc1	-5	-7	-4	.	23991*
CCOC(=O)C1=C(C)N=c2sc(=Cc3cccc([N+](=O)[O-])c3O)c(=O)n2C1c1ccc(OC)cc1OC (stereo unspecified)	.	.	.	1	.
CCC(C)Sc1cc(-c2nc3ccccn3c2NC2CCCCC2)ccc1OC (stereo unspecified)	-4	-9	-1	29	4371
CN(Cc1ccccc1)Cc1nc2c(c(=O)n(C)c(=O)n2C)n1Cc1ccc(F)cc1	-2	0	0	0	23112*
Cn1c(C(=O)Nc2nc(-c3ccccn3)cs2)cc2ccccc21	.	.	.	93*	.
Cn1nccc1/C=C(/C#N)S(=O)(=O)c1ccccc1	-8	4	-1	7	?
O=C(c1cc2ncc(Br)cn2n1)N1CCOCC1	1	0	?	-8	24596*
O=C(O)Cn1cnc2ccccc21	.	.	.	-15	.
CCn1c(NCc2ccccn2)nc2c1c(=O)n(C)c(=O)n2C	1	-1	-1	-6	16824*
CCn1cc(/C=C(/C#N)S(=O)(=O)c2ccccc2)cn1	-2	-3	-1	-11	23211*
Cc1cc(C(=O)NCCCN2CCCC2=O)no1	-4	-12	?	-2	26454*
SMILES	Anthrax LF prot	BoNT F protease	BoNT A protease	SSB-PriA inh	Autofluor counter
Cc1cccc(Cn2cnc3c(nnn3Cc3ccccc3F)c2=O)c1	-3	1	3	-11	22956*
N/C(=N\OC(=O)c1ccc(F)cc1)c1ccccc1	-2	-8	-7	.	22601*
O=C(CCCN1C(=O)c2ccccc2C1=O)Oc1ccc(F)cc1	-1	-3	-1	-24	23354*
O=C(Cc1ccc(Cl)cc1)Nc1ccc(CN2CCN(c3ccccn3)CC2)cc1	.	.	.	5	.
CCc1nc(Nc2ccccc2)c2oc3ccccc3c2n1	-2	3	?	-13	19756*
Cc1cc(SCC#N)nc2ccccc12	-2	-1	0	-7	3080
O=C(CCn1nnc2ccccc21)Nc1nnc(COc2ccccc2F)s1	0	8	1	-2	3701
O=[N+]([O-])c1cc(S(=O)(=O)C(F)(F)F)ccc1N1CCN(c2ccccc2)CC1	-2	-7	-1	47*	2097
COc1ccc(Oc2cnc3ccccc3n2)cc1	-1	8	0	-15	2240

Screening results as filed in PubChem.
